Laboratory results from PubChem BioAssay (Tox21).
Results filed as inconclusive are left out. Values without a mark were called inactive. Calls of active or inactive are those of the source. Calls follow the shape of the dose curve; as a rule, active = well fitted cell-killing curve with a large enough effect in the repeat runs; inconclusive = weak or mixed curves, or effect the other way; inactive = no such curve, though single readings can be large or run the other way.

Assay: Caspase-3/7 induction in CHO-K1 cells by small molecules, qHTS cell viability counter screen (AID 1346979); also: nearly all actives have a fitted effect of over 35% in size
Conditions: CellTiter-Fluor fluorescence, 17 h; series mostly up to 92.4 µM; activity change, negative = cytotoxicity: at the top concentration
From the text: National Center for Advancing Translational Sciences [NCATS]
NIH Chemical Genomics Center [NCGC]
U.S. Environmental Protection Agency [EPA]
National Institutes of Environmental Health Sciences [NIEHS]
National Toxicology Program [NTP]
U.S. Food and Drug Administration [FDA]
Apoptosis is a process of programmed cell death and plays a central role in the development of multicellular organisms. It is a highly regulated process and induces cell death by activating caspases, which are the members of cysteine aspartic acid-specific protease (caspase) family. Caspases involved in apoptosis are classified by their mechanism of action as initiator caspases (caspase-2, -8, -9 and -10) and executioner caspases (caspase-3, -6, and -7). Inhibition of apoptosis results in number of cancers, autoimmune diseases, inflammatory diseases and viral infection. To identify small molecule compounds that induce apoptosis, a homogeneous, luminescent Caspase-Glo 3/7 assay was used. Wild type CHO-K1 cells were used to screen Tox21 libraries for identifying caspase-3/7 activity inducers. Also cytotoxicity of the compounds was tested in parallel by measuring the cell viability using CellTiter-Fluor assay system in the same wells.
Tox21 Assay Protocol Summary:
CHO-K1 cells were dispensed at 1,500 per well in 5uL of culture medium into white solid bottom 1536-well plates (Corning Life Sciences, Corning, NY) using a Multidrop Combi (Thermo Scientific, Waltham, MA) dispenser. The assay plates were incubated at 37 C and 5% CO2 for 5hr, and then 23nL of compounds dissolved in DMSO and positive control were transferred using a Pintool station (Wako, San Diego, CA). The assay plates were incubated at 37C and 5% CO2 for 17hr. For cytotoxicity read, after 16hr incubation at 37C, 1uL CellTiter-Fluor reagent (Promega Corporation, Madison, WI) was added to each well of the assay plates using Flying Reagent Dispenser (FRD, Aurora Discovery, San Diego, CA). After 1hr incubation at 37C and 5% CO2, the fluorescence signal was quantified using a ViewLux plate reader (PerkinElmer, Shelton, CT).
% is scaled to controls: 0 for no effect and ±100 for the full control effect; potency is read from the fitted curve at half-maximal effect.

Row | SMILES | activity change, negative = cytotoxicity | Potency
1 | Nc1ccc(C(=O)Oc2ccccc2)c(O)c1 | -4.87% [at 42.5 µM] | 
2 | CNc1ccccc1 | -0.189% | 
3 | Cc1ccc(NC(=O)c2ccc(CN3CCN(C)CC3)cc2)cc1Nc1nccc(-c2cccnc2)n1 |  | 23.7 µM (active)
4 | O=C(O)c1ccccc1[N+](=O)[O-] | 7.26% | 
5 | CCOc1cc(OCC)c(C(C)=O)cc1OCC |  | 26.8 µM (active)
6 | CCCCOC(=O)CC#N | -0.674% | 
7 | Cc1cc(SC2=C(O)C[C@@](CCc3ccc(N)cc3)(C(C)C)OC2=O)c(C(C)(C)C)cc1CO | -11.4% | 
8 | CC(=O)Nc1cccc(N)c1 | -0.567% | 
9 | C=C[Si]1(C)O[Si](C)(C=C)O[Si](C)(C=C)O[Si](C)(C=C)O1 (stereo not given) | -0.116% | 
10 | CCCCCCCCCCCCCCCCN | 3.25% [at 42.5 µM] | 
11 | CC1(C)[C@@H]2CC[C@]3(C2)[C@@H]1C(=O)CCC3(C)C | 1.25% | 
12 | Nc1cccc2c(=O)[nH][nH]c(=O)c12 | -0.621% | 
13 | O=C1c2ccccc2C(=O)C1c1ccc2cc(S(=O)(=O)O)cc(S(=O)(=O)O)c2n1 |  | 33.1 µM (active)
14 | C=C(C)C(=O)OCCCCCCCCCCOC(=O)C(=C)C | -0.629% | 
15 | Cc1cc(C)n(CO)n1 | -0.892% | 
16 | CCCc1ccc(OC)cc1 | 7.6% | 
17 | N#Cc1ccc(CC(=O)c2cccc(C(F)(F)F)c2)cc1 | -0.606% | 
18 | CC(C)NC(=O)c1ccccc1N | 3.21% | 
19 | Cc1nc2sccn2c(=O)c1CCN1CCC(=C(c2ccc(F)cc2)c2ccc(F)cc2)CC1 | -9.37% [at 42.5 µM] | 
20 | CC(C(=O)O)c1ccc2c(c1)Cc1cccnc1O2 (stereo not given) | 10.3% [at 42.5 µM] | 

Row | SMILES | activity change, negative = cytotoxicity | Potency
21 | [O-][n+]1ccc(Cl)cc1 | 4.92% | 
22 | COc1cccc([C@H](O)C2CCN(CCc3ccc(F)cc3)CC2)c1OC | 3.76% | 
23 | O=C(OCCCCCOC(=O)c1ccccc1)c1ccccc1 | 12.3% | 
24 | C=Cc1ccc(C=C)cc1 | 5.72% | 
25 | CC(C)(O)C(=O)O | 11% | 
26 | C1CCN(CN2CCCCC2)CC1 | 2.14% | 
27 | CC(=O)S[C@H](C(=O)N[C@H]1Cc2ccccc2[C@H]2CCC[C@@H](C(=O)O)N2C1=O)C(C)C | -1.76% | 
28 | CC(CCl)OC(C)CCl (stereo not given) | 5.35% | 
29 | CC(CN=Cc1ccccc1O)N=Cc1ccccc1O (stereo not given) | -0.667% | 
30 | CCCCCCCCCCCCCCCCC(=O)O | 5.37% [at 42.5 µM] | 
31 | O=C(O)c1cccc(C(=O)O)c1C(=O)O | 5.12% | 
32 | CCCCCCOC(=O)c1ccccc1 | 3.16% | 
33 | O=Cc1ccc([N+](=O)[O-])cc1 | -3% | 
34 | CCc1ccc(C(=O)C(C)CN2CCCCC2)cc1 (stereo not given) | 1.44% [at 42.5 µM] | 
35 | COc1ccnc2c1CCCCC2S(=O)c1nc2ccccc2[nH]1 (stereo not given) | -8.78% [at 42.5 µM] | 
36 | COc1ccc(/C(C)=C/C(=O)O)c(OC)c1 | 13.3% [at 42.5 µM] | 
37 | CCCCC(CC)COCCC#N (stereo not given) | 5.61% | 
38 | COC(=O)/C=C/C(C)=C\C=C\C(C)=C\C=C\C=C(C)\C=C\C=C(C)\C=C\C(=O)O | -9.3% | 
39 | CCOc1ccc(NC(C)=O)cc1N | 1.6% | 
40 | CC(C)CCCCCOC(=O)CS | 0.4% | 
